Test results as given in PubChem BioAssay (NCATS).
Inconclusive results are not listed. Where a call stands in place of a potency, no number is given. The source made the active and inactive calls. Calls follow the shape of the dose curve; as a rule, active = well fitted inhibition curve with a large enough effect; inconclusive = small, poorly fitted or top-dose-only effect; inactive = no such curve, though single readings can be large or run the other way.

system: Zika virus NS2B-NS3 protease (linked construct); experiment: Primary screen NINDS Rhodamine qHTS for Zika virus inhibitors (AID 1347160); conditions: purified NS2B-NS3 protease, Rhodamine110 substrate fluorescence; series mostly up to 33.1 µM; also: nearly all actives have a fitted effect of over 55% in size
From the text: Avindra Nath, Ph.D., National Institute of Neurological Disorders and Stroke (NINDS), Bethesda, MD
Radhakrishnan Padmanabhan, Ph.D., Georgetown University (GU), Washington D.C.
Zika Virus causes congenital defects, including microcephaly and is associated with Guillain-Barre syndrome, eningoencephalitis and myelitis in infected adult. […] Using a target-based approach, we hope to establish a screening paradigm to uncover novel, cell-active NS2B-NS3 protease (Zika Virus) specific inhibitors from NCATS' collection of small molecules using qHTS.
Four assay panel was created to identify potential Zika Virus inhibitors. Namely, (1) GU unlinked NS2B-NS3 AMC tagged protease qHTS, (2) GU unlinked NS2B-NS3 Rhodamine tagged protease qHTS, (3) NINDS linked NS2B-NS3 AMC tagged protease qHTS, (4) NINDS linked NS2B-NS3 Rhodamine tagged protease qHTS. Active compounds were re-acquired and re-screened to confirm inhibition. Inhibitors were further screened against various confirmatory and counterscreens in dose response format.
Early Translation Branch (ETB)
National Center for Advancing Translational Sciences (NCATS), Rockville, MD
National Institute of Health (NIH), Bethesda, Maryland
For the linked assay, Nath lab (NINDS) provided the purified linked NS2B-NS3 protease which is consists of hydrophilic domain of NS2B linked to the NS3 protease domain by a flexible (-[…]-) linker. Control compound aprotinin is obtained from Thermo Scientific (#78432; Waltham, Massachusetts). Rhodamine110 substrate ([N-Cbz]-Nle-Lys-Arg-Arg-Rhod110-Arg-Arg-Lys-Nle-[N-Cbz]) was purchased from either Genscript or Bachem.
1536-well Protease (Rhodamine110 Substrate) Assay:
Briefly, 3 microL of enzyme (25 nM final concentration), in assay buffer (10 mM Tris-HCl pH 8.0 with 0.01% Tween 20) were dispensed into a 1,536-well solid-bottom black plate (Greiner Bio One, Monroe, NC). Twenty-three nL of compounds (final concentration range 7.28 nM to 114 microM) or control Aprotinin (final concentration range 3.47 nM to 114 microM) were transferred via Wako Pin-tool (Wako Automation, Richmond, VA). Samples were incubated (room temperature, protected from light) for 15 minutes followed by a 1 microL Rhodamine110 substrate addition (1.5 microM final concentration). Plates were then immediately read on a ViewLux High-throughput CCD imager (PerkinElmer, Waltham, MA) equipped with FITC fluorescence optics (480(20) nm excitation, 540(25) nm emission), then incubated (room temperature, protected from light) for 15 minutes (~15% conversion). The change in fluorescence intensity over the 15-minute reaction period was normalized against no-inhibitor and no-enzyme controls and the resulting percent inhibition data were fitted to a 4-parameter Hill equation. Aprotinin was used as intraplate control.
Potency is read from the fitted curve at half-maximal effect.

SMILES | Potency
COc1cc(O)cc(C)c1C(=O)OC1C(CO)OC(n2ccc(=O)[nH]c2=O)C1OC(C)=O (stereo not given) | inactive
CC(C)(O)C(O)C(=O)OCc1ccc(O[C@@H]2O[C@H](CO)[C@@H](O)[C@H](O)[C@H]2O)cc1 (stereo not given in full) | inactive
CC(C)(C)NS(=O)(=O)c1ccc(-c2ccc3[nH]nc(N)c3c2)cc1 | inactive
C=C1CC[C@@H]2C(C)(C)CCC[C@@]2(C)[C@@H]1CC/C(=C/C(=O)OC)COC(C)=O | inactive
O=C(O)C1(c2ccc(-c3ccc(Cl)c(Cl)c3)c(F)c2)CC1 | 8.91 µM (active)
C=CC(C)(CC/C=C(\C)C(=O)OC)OC1OC(COC(=O)CC(C)(O)CC(=O)O)C(O)C(O)C1O (stereo not given) | inactive
C=C1C2(C)CC3C4(C)OC(C5OC56C4=CC(=O)OC6(C)C)C3(C)C13C(=O)OC(C)C3(O)C2=O (stereo not given) | inactive
Cc1oc(S(=O)(=O)N2CCCCC2)cc1NC(=O)Nc1ccccc1 | inactive
O=C(O)/C=C/c1ccc2occc2c1O[C@@H]1O[C@H](CO)[C@@H](O)[C@H](O)[C@H]1O | inactive
CC1(C)CC[C@]2(C(=O)O)CC[C@]3(C)C(=CCC4[C@@]5(C)CC[C@H](O[C@@H]6O[C@H](C(=O)O)[C@@H](O)[C@H](O)[C@H]6O)C(C)(C)C5CC[C@]43C)C2C1 (stereo not given in full) | inactive
C=C1CC[C@@H]2[C@@](C)(CO[C@@H]3O[C@H](CO)[C@@H](O)[C@H](O)[C@H]3O)[C@H](O)CC[C@@]2(C)[C@@H]1CC/C(C)=C/CO[C@@H]1O[C@H](CO)[C@@H](O)[C@H](O)[C@H]1O | inactive
C/C(=C\CCC(C)C1CC(O)C2(C)C3CCC4C(C)(C)C(OC5OCC(O)C(O)C5O)CCC45CC35CC(O)C12C)C(=O)O (stereo not given) | inactive
Cc1onc(-c2c(Cl)cccc2Cl)c1CC(=O)NCc1ccc(OCC(F)(F)F)nc1 | inactive
CC(C)=CCC/C(C)=C/CO[C@@H]1O[C@H](CO[C@@H]2OC[C@](O)(CO)[C@H]2O)[C@@H](O)[C@H](O)[C@H]1O | inactive
C[C@@H]1CC2OC(=O)C3=C2C(CCC3O)[C@@]12C[C@@H](c1ccoc1)OC2=O (stereo not given in full) | inactive
CC1(C)C2CCC1(C)C(OC(=O)C(O)(CC(=O)O)CC(=O)O)C2 (stereo not given) | inactive
O=C(C1OC1/C=C/c1ccc2c(c1)OCO2)N1CCCCC1 (stereo not given) | inactive
N#Cc1cc(-c2n[nH]c(-c3ccncc3)n2)ccn1 | inactive
C=C1C2CCC3C(CCC4[C@@]3(C)CCC[C@@]4(C)C(=O)O)(C2)[C@@H]1OC(=O)/C(C)=C\C (stereo not given in full) | 10 µM (active)
C=C[C@H]1[C@H](O[C@@H]2O[C@H](CO)[C@@H](O)[C@H](O)[C@H]2O)OC=C(C(=O)OC)[C@H]1CCO | inactive

SMILES | Potency
C=CC(C)(O)CCC1C(C)(O)CCC2C(C)(C)CCCC21C (stereo not given) | inactive
CC[C@@H](Nc1c(Nc2cccc(C(=O)N(C)C)c2O)c(=O)c1=O)c1ccc(C)o1 | inactive
CC1(C)[C@@H]2CC=C(CO[C@@H]3O[C@H](CO[C@@H]4OC[C@H](O)[C@H](O)[C@H]4O)[C@@H](O)[C@H](O)[C@H]3O)[C@H]1C2 | inactive
Cc1cc(C)c2nc(-c3ccccn3)cc(C(=O)Nc3ccc(S(=O)(=O)Nc4onc(C)c4C)cc3)c2c1 | 2.24 µM (active)
OC[C@@]1(O)CO[C@H](OC[C@H]2O[C@@H](OC(CCCCc3ccc(O)cc3)CCc3ccc(O)cc3)[C@H](O)[C@@H](O)[C@@H]2O)[C@@H]1O (stereo not given in full) | inactive
CC1=C2C[C@@]3(C)[C@@H](CCC[C@@H]3C)C[C@@]2(O)OC1=O | inactive
COC(=O)C1=COC(OC2OC(CO)C(O)C(O)C2O)C2C(COC(=O)/C=C/c3ccc(O)cc3)C(O)C(O)C12 (stereo not given) | inactive
COc1cc(CO)cc(OC)c1O[C@@H]1O[C@H](CO)[C@@H](O)[C@H](O)[C@H]1O | inactive
C[C@@]12CC3(S(=O)(=O)O)OC(O1)[C@]1(COC(=O)c4ccccc4)[C@H]3C[C@]21O[C@@H]1O[C@H](CO)[C@@H](O)[C@H](O)[C@H]1O | inactive
CC(=O)N[C@H](Cc1c[nH]c2ccccc12)C(=O)OCc1cc(C(F)(F)F)cc(C(F)(F)F)c1 | inactive
CC(C)C1(O)C=C2C(=O)CC3C(C)(C(=O)O)CCCC3(C)C2CC1 (stereo not given) | inactive
Cc1ccc(Nc2nnc(-c3ccc([N+](=O)[O-])cc3)o2)cc1Cl | inactive
C/C=C1/C[N+](C)([O-])C2Cc3c([nH]c4ccccc34)C(=O)CC1C2C(=O)OC (stereo not given) | inactive
Cc1cc(CO)c(O)c(C(=O)CC2CC(=O)NC(=O)C2)c1 | inactive
CC(C(=O)Nc1cc(C#N)ccc1CCCC(=O)O)c1ccc(F)c2ccccc12 (stereo not given) | inactive
Cc1cn(-c2cc(NC(=O)c3ccc(C)c(Nc4nccc(-c5cnccn5)n4)c3)cc(C(F)(F)F)c2)cn1 | inactive
Fc1ccccc1-c1nc2ccn(Cc3ccc(-c4ccc(C(F)(F)F)cc4C(F)(F)F)nn3)cc-2n1 | inactive
C[C@@H]1C(=O)O[C@H]2[C@H]1CC[C@@]1(C)C(=O)C=C[C@@](C)(O)[C@H]21 | inactive
CCCCNc1nc(N)c2[nH]c(=O)n(Cc3ccc(OCCN(C)C)nc3)c2n1 | inactive
COCC1OC(n2cnc3c(=O)[nH]cnc32)C(O)C1O (stereo not given) | inactive
